In all, about 190,000 compounds went through this assay and about 1,700 (0.89%) were called active. For the sample, actives were picked, then their nearest neighbours and some compounds at random. Values without a mark were called inactive.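 How the source made its calls: active means inhibition above the mean inhibition across all screened compounds plus 3 SD (cut at about 44% in these data); inactive means the rest.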
experiment: IL-6 driven STAT3 reporter inhibitors, primary screen, U3A cells, luciferase, luminescence, MLSCN library (AID 862); settings: IL-6 STAT3-luciferase reporter, at 5.5 µM, hits give high values, host cell line lacks STAT1;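 further: 0% = DMSO only wells and 100% = 100 µM nifuroxazide control wells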

Row | SMILES | inhibition
1 | Cn1cc([N+](=O)[O-])c(C(=O)Nc2ccc3c(c2)OCCO3)n1 | 51.3% (active)
2 | Cc1ccc(OCCCn2c(=O)oc3ccccc32)cc1 | 16.3%
3 | Cc1ccc(NC(=O)C(=O)NCC2CCN(C(=O)c3cccc([N+](=O)[O-])c3)CC2)cc1 | 6.1%
4 | Cc1ccc(Oc2ccc(N)cc2)cc1 | 0.4%
5 | CCOc1c(Cl)cc(/C=N/O)cc1OC | 1.3%
6 | O=C(N/N=C/c1ccc([N+](=O)[O-])o1)c1cn(-c2ccccc2)nc1-c1ccc(F)cc1 | 25%
7 | CCc1ccc(CN(C)Cc2nc(Cc3ccccc3)no2)nc1 | -2.9%
8 | CN(c1ccccc1)c1nc(N)c([N+](=O)[O-])c(NCc2ccco2)n1 | -0.4%
9 | CCc1c(C)nc2c(OC)cccc2c1Cl | 3.4%
10 | O=C(Nc1cccc(S(=O)(=O)Nc2ccc(Cl)cc2)c1)c1ccc2c(c1)OCCO2 | 44.7% (active)
11 | CS(=O)(=O)N(Cc1ccccc1Cl)c1ccc(C(=O)NCc2cccnc2)cc1 | -0.3%
12 | CC(C)(C)c1ccc(Oc2ccc(N)cc2)cc1 | 76.2% (active)
13 | CC(C)C(=O)Nc1ccc2c3c(cccc13)CC2 | 1.8%
14 | Cn1c(SCC(=O)Nc2ccc(Br)cc2F)nnc1-c1ccco1 | 7.9%
15 | COc1cccc(CNC(=O)CCC2CCCN(Cc3ccc(OC(F)F)cc3)C2)c1 (centres undefined) | 13.3%
16 | CSCCNCc1cn(-c2ccc(F)cc2F)nc1-c1ccccc1C | 0.4%
17 | COc1cccc(-c2cc(C(=O)N/N=C/c3ccc(OC)c(COC(C)=O)c3)c3ccccc3n2)c1 | -6%
18 | Cc1ccnc(NC(=O)C(C)N2C(=O)c3ccccc3C2=O)c1 (centres undefined) | 1.4%
19 | C=CC[n+]1c(-c2ccc(C)cc2)csc1NNC(=O)Nc1ccccc1 | 46.3% (active)
20 | COC(=O)CSc1ncnc2c1cnn2-c1ccc(C)cc1C | 23.1%
21 | COc1ccc(C)cc1NC(=O)NCc1ccccn1 | 15%
22 | Cc1ccc(-c2csc(NC(=O)c3cnccn3)n2)cc1C | 15.5%

Row | SMILES | inhibition
23 | Cc1ccc(-n2nc3cc(C)c(NC(=O)c4cccnc4)cc3n2)cc1 | 11.8%
24 | Cc1ccc(-c2nc3ccccc3[nH]2)cc1N | -19.1%
25 | COc1ccc(C(=O)Nc2ccc(-n3nncc3C(C)(C)C)cc2)cc1 | -0.3%
26 | CC(C)c1csc(CN2CCC(CO)(Cc3ccccc3)CC2)n1 | 2.1%
27 | COc1ccc(N=Cc2c(O)[nH]c3ccccc23)cc1OC | 40.4%
28 | Cc1cc(C)nc(SC2CCCCC2NS(=O)(=O)c2ccc(Cl)cc2)n1 (centres undefined) | -5.1%
29 | O=C1CCCc2c1nc(-c1cccc(Cl)c1)n2O | -13.1%
30 | c1c2c(cc3sc(N4CCCCC4)nc13)OCCO2 | 89.7% (active)
31 | O=C(CN1C(=O)c2ccccc2S1(=O)=O)N1CCc2ccccc21 | 89.1% (active)
32 | Cc1cccc2c(=O)n3c(nc12)CCCCC3 | 2.1%
33 | CCOc1cc(/C=C(/C#N)c2ccc(Cl)cc2)cc(Cl)c1OCC(=O)O | 63.3% (active)
34 | CC1CCN(c2ccc(C(=O)Nc3nnc(C4CC4)s3)cc2[N+](=O)[O-])CC1 | -3%
35 | CC(C)(CNC(=O)c1ccc(Cl)c(S(=O)(=O)N2CCc3ccccc3C2)c1)N1CCOCC1 | 49.5% (active)
36 | Cc1ccc(-n2ncc3c(=O)[nH]cnc32)c(C)c1 | 10.7%
37 | O=C(Oc1ccc(-c2nc(-c3ccccn3)no2)cc1)c1ccccc1 | 76.7% (active)
38 | c1ccc(Nc2nc(N3CCOCC3)c3ccccc3n2)cc1 | 22%
39 | Cc1cccc(C(=O)Nc2ccccc2C(=O)NCc2cccnc2)c1 | 10.3%
40 | CCN(CCCNC(=O)CSc1cc(=O)n(C)c2cc(Cl)ccc12)Cc1ccccc1 | 5.2%
41 | c1ccc2[nH]c(-c3nc4ccccc4[nH]3)nc2c1 | 44.2% (active)
42 | O=C(Nc1cccnc1)c1cccc(S(=O)(=O)N2CCCC2)c1 | 6.6%
43 | CCc1cc2c(SCC(=O)Nc3ncc(Cl)c(C)c3Cl)ncnc2s1 | -5.3%
44 | COc1ccc(C2=NOC3(CC(=O)N(c4ccc(C)cc4)C3=O)C2)cc1 (centres undefined) | 0%

Row | SMILES | inhibition
45 | O=C(c1cc(-c2cccs2)on1)N1CCCCC1 | 24.7%
46 | Cc1csc(NC(=O)Nc2ccccc2[N+](=O)[O-])n1 | -24.9%
47 | O=c1[nH]oc(O)c1-c1ncc(C(F)(F)F)cc1Cl | -6.5%
48 | COC(=O)c1nc2ccccc2s1 | -7.8%
49 | COc1ccc(-c2cn3cccnc3n2)cc1 | 10.6%
50 | O=c1cc(CSc2ccc(Cl)cc2)nc(N2CCOCC2)[nH]1 | -7.4%
51 | CCCCCC(=O)Nc1ccc2oc(-c3ccncc3)nc2c1 | 21.8%
52 | COc1ccc(Cn2c(=O)sc3ccccc32)cc1OC | 51.6% (active)
53 | Cc1cccc(CSc2nnc(Cn3c(=O)sc4ccccc43)n2C)c1 | 5%
54 | c1ccc2c(CSCc3nc4ccccc4[nH]3)cccc2c1 | 4.1%
55 | COc1ccc2nc(Nc3nc4cc5c(cc4s3)OCCO5)sc2c1 | 10.2%
56 | Cc1cc(C2=NNC(=Nc3ccc(S(=O)(=O)N4CCOCC4)cc3)SC2)c(C)n1CC1CCCO1 (centres undefined) | -0.3%
57 | CCN1CCCC1CNc1ncnc2c1[nH]c1ccc(F)cc12 (centres undefined) | -30.1%
58 | COc1nc(-c2ccc(Cl)cc2)ccc1-c1noc(-c2cccs2)n1 | -4.2%
59 | COc1ccc(-c2nc3cc([N+](=O)[O-])ccc3o2)cc1OC | 20.3%
60 | O=C(Nc1nc(-c2ccncc2)cs1)C1COc2ccccc2O1 (centres undefined) | 22.6%
61 | CCOc1ccc(Br)cc1CSC(=N)N | 34.7%
62 | CCOc1ccccc1NC(=O)c1cccnc1 | 6%
63 | COc1ccc(Nc2nc(-c3ccccc3)cs2)cc1 | -10.2%
64 | CCN(CC)C(=O)c1ccc(O)c(OC)c1 | -3%

From PubChem BioAssay AID862 (The Scripps Research Institute Molecular Screening Center, 2007)
